Results from the supplement of paper PMC6555819.

Key:
Assay in all cases: PBM binding z-score (relative to random genomic background probes); higher = stronger binding; sequences stand for … in GC…GCGATTGACAGCGTAGAATGAAGG
[1] = system: FXR:RXRa (NR concentration 270 nM, RXRa partner concentration 90 nM)
In short: (§1)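 Custom Agilent 4×180K protein-binding microarrays carried double-stranded probes. Their 34-nt variable regions held direct-repeat seeds, single-nucleotide variants, half-site ablations and random human genomic background sequences. Arrays were incubated 1 h with ligand-free nuclear receptor dimers in PBS pH 7.4, 2% milk, 0.02% Triton X-100, 1 mM DTT, 0.2 mg/mL BSA and 0.4 mg/ml salmon testes DNA. Antibodies against each partner (one per run) detected binding, and scanned fluorescence was regression-normalized. Binding z-scores use random background probes as reference.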

[2] = system: LXRa:RXRa (NR concentration 270 nM, RXRa partner concentration 90 nM)
In short: as §1

[3] = system: LXRa homodimer (NR concentration 270 nM)
In short: as §1

[4] = system: LXRb:RXRa (NR concentration 270 nM, RXRa partner concentration 90 nM)
In short: as §1

[5] = system: LXRb homodimer (NR concentration 270 nM)
In short: as §1

[6] = system: PPARa:RXRa (NR concentration 270 nM, RXRa partner concentration 90 nM)
In short: as §1

[7] = system: PPARg:RXRa (NR concentration 180 nM, RXRa partner concentration 90 nM)
In short: as §1

[8] = system: PPARg:RXRa 270nM:90nM, anti-RXR (NR concentration 270 nM, RXRa partner concentration 90 nM)
In short: as §1

[9] = system: PPARg:RXRa 30nM:10nM, anti-RXR (NR concentration 30 nM, RXRa partner concentration 10 nM)
In short: as §1

[10] = system: PPARg:RXRa 90nM:30nM, anti-RXR (NR concentration 90 nM, RXRa partner concentration 30 nM)
In short: as §1

[11] = system: PPARg:RXRa DBDmut IVT, anti-RXR (DBD mutation: RXRa K156A/R161A, NR concentration 270 nM, RXRa partner concentration 90 nM)
In short: as §1

[12] = system: PPARg:RXRa IVT, anti-PPARg (NR concentration 270 nM, RXRa partner concentration 90 nM)
In short: as §1

[13] = system: PPARg DBDmut:RXRa IVT, anti-PPARg (DBD mutation: PPARg1 K132A/R137A, NR concentration 270 nM, RXRa partner concentration 90 nM)
In short: as §1

[14] = system: PPARg DBDmut IVT, anti-PPARg (DBD mutation: PPARg1 K132A/R137A, NR concentration 270 nM)
In short: as §1

[15] = system: PPARg homodimer (NR concentration 180 nM)
In short: as §1

[16] = system: PXR:RXRa (NR concentration 270 nM, RXRa partner concentration 90 nM)
In short: as §1

[17] = system: PXR homodimer (NR concentration 270 nM)
In short: as §1

[18] = system: RARa:RXR (NR concentration 270 nM, RXRa partner concentration 90 nM)
In short: as §1

[19] = system: RARa homodimer (NR concentration 270 nM)
In short: as §1

[20] = system: RARb:RXRa (NR concentration 270 nM, RXRa partner concentration 90 nM)
In short: as §1

| Sequence | PBM binding z-score [1] | PBM binding z-score [2] | PBM binding z-score [3] | PBM binding z-score [4] | PBM binding z-score [5] | PBM binding z-score [6] | PBM binding z-score [7] | PBM binding z-score [8] | PBM binding z-score [9] | PBM binding z-score [10] | PBM binding z-score [11] | PBM binding z-score [12] | PBM binding z-score [13] | PBM binding z-score [14] | PBM binding z-score [15] | PBM binding z-score [16] | PBM binding z-score [17] | PBM binding z-score [18] | PBM binding z-score [19] | PBM binding z-score [20] |
| --- | --- | --- | --- | --- | --- | --- | --- | --- | --- | --- | --- | --- | --- | --- | --- | --- | --- | --- | --- | --- |
| AATCAAAGTTCAGGACGAGGTAACGTAAAGCACG | 3.75 | 4.39 | 2.25 | 2.03 | 0.58 | 3.2 | 2.07 | 2.19 | 0.724 | 1.26 | -0.649 | 0.571 | 0.569 | 0.969 | 1.98 | 2.9 | 1.19 | 2.55 | 1.39 | 4.19 |
| GCTCGGAGGACAAGGTCAGCGCTTTGTCCGTAGA | 2.42 | 2.15 | -0.539 | 1.88 | -0.677 | 2.94 | 0.785 | 2.1 | -0.477 | 0.958 | 0.29 | 1.07 | -1.37 | -1.53 | 1.12 | 2.18 | -0.34 | 2.68 | -0.859 | 3.88 |
| CGAACTAGGTCATCCGGGACAGTGAATACATTGA | 4.46 | 2.66 | 0.565 | 2.05 | 0.166 | 5.08 | 8.08 | 6.28 | 3.97 | 5.8 | 8.35 | 8.45 | 3.68 | 1.68 | 1.84 | 1.8 | 0.618 | 2.4 | 0.0887 | 4.09 |
| TAGCCTAGGTCAGATCGGGCCAGTATTCGCTATA | 2.53 | 1.19 | -0.155 | 0.7 | -0.147 | 1.71 | 0.0951 | 0.687 | -0.284 | -0.025 | 0.568 | 1.66 | -0.683 | -1.02 | 0.109 | 1.28 | -0.946 | 0.894 | -0.762 | 3.14 |
| CCTACTGGTCCATTCAGAGGTCATTGATCATATG | 2.73 | 4.6 | 7.06 | 3.9 | 1.12 | 3.32 | 0.652 | 1.92 | 0.224 | 1.05 | 0.337 | 1.32 | -0.102 | 0.307 | 3.17 | 4.52 | 4.29 | 4.42 | 1.99 | 2.89 |
| TCTATTAGTTGAATGGCAACCGACGAGTCCGTTT | 1.04 | 1.04 | 0.119 | 1.01 | 0.477 | 0.96 | -0.00847 | 2.18 | 3.81 | 2.92 | 2.47 | 0.106 | 0.422 | 0.888 | 1.27 | 0.794 | 0.892 | 0.79 | 1.08 | 0.622 |
| CAAACTAGGTCACCGGAAGCTCAAAGTCCGCATG | 4.54 | 2.93 | 0.559 | 2.24 | 0.297 | 5.45 | 9.51 | 7.22 | 5.15 | 7.39 | 8.73 | 9.13 | 6.78 | 2.89 | 2.58 | 1.9 | 0.365 | 3.19 | 1.19 | 4.38 |
| AATACAGGGTCACTAGGCTAGAGTAGGTACGAAT | 6.21 | 5.05 | 0.889 | 3.9 | 0.775 | 5.9 | 7.63 | 6.19 | 2.53 | 5.09 | 3.32 | 5.41 | 1.74 | 1.68 | 2.15 | 2.96 | 0.638 | 3.99 | 1.21 | 4.28 |
| CCTATTAGTTGACCAAAAGGGCAACCGAAGCTCG | 0.908 | 0.905 | 0.816 | 1.02 | 0.763 | 1.5 | 0.545 | 1.52 | 0.286 | 1.18 | 0.681 | 1.22 | -0.0971 | 1.05 | 2.38 | 1.09 | 0.687 | 1.37 | 1.39 | 2.51 |
| ACTAGCAGGCCAAGGTTCACTCAAGATTAGTCCG | 0.739 | 1.16 | 0.631 | 1.04 | -0.0506 | 2.89 | 5.16 | 6.08 | 5.04 | 6.29 | 1.19 | 2.08 | -0.0687 | -0.0109 | 0.515 | 1.36 | 0.191 | 1.35 | 0.0605 | 1.62 |
| CTCGAAAGGTCGGTTGAGGTGAATATACGGATAA | 2.5 | 2.04 | 0.0954 | 1.76 | 0.0541 | 3.15 | 0.944 | 1.6 | 0.365 | 1.15 | -0.113 | 1.11 | 0.319 | 0.349 | 0.741 | 3.62 | 0.148 | 2.94 | 0.256 | 3.27 |
| CTACCAAGGTGAACAAGGTCGTTGACTACTATTC | 1.83 | 1.79 | 0.0971 | 1.79 | -0.0485 | 2.65 | 1.41 | 1.68 | 0.448 | 0.985 | 2.76 | 2.84 | 0.603 | 0.324 | 0.75 | 2.98 | 2.72 | 2.61 | 0.269 | 2.29 |
| AAAGACAGGTGAGTGAAGGTAACTCAGCTGGACG | 0.449 | 0.399 | -0.509 | -0.0849 | -0.324 | 0.472 | 0.63 | 0.239 | -0.273 | 0.0365 | 0.772 | 0.948 | 0.86 | -0.373 | 0.59 | -0.0597 | 0.232 | 0.219 | 0.262 | 0.715 |
| TTACCAAGGTGAAGGTCGTTCATCCCTCTGTAGA | 1.75 | 2.56 | 0.0622 | 1.51 | -0.519 | 2.77 | 3.06 | 4.13 | 2.5 | 3.8 | 1.8 | 3.39 | -0.313 | 0.687 | 0.597 | 1.9 | 0.214 | 1.55 | -0.144 | 2.54 |
| CCAGACAGGTGAAAGGTAACTTAGTCTGGTACGC | 0.545 | 0.539 | -0.368 | 0.935 | -0.486 | 3.31 | 5.21 | 5.6 | 3.58 | 5.77 | 2.21 | 2.75 | 0.0771 | -0.396 | 0.712 | 0.936 | -0.035 | 1.59 | 0.346 | 1.15 |
| TCTAGTTGGTCCAAGGTCACACACTCGAAATGCG | 3.91 | 3.59 | 1.87 | 3.54 | 0.734 | 4.18 | 4.19 | 5.58 | 4.56 | 5.7 | 2.28 | 3.07 | 1.36 | 0.797 | 3.08 | 4.21 | 1.63 | 4.31 | 1.96 | 3.53 |
| ACTAGTTGGTCAGCTGAGGTCACACGCAATTCGG | 4.13 | 3.59 | 2.5 | 3.3 | 0.152 | 3.71 | 1.57 | 2.37 | 0.407 | 1.44 | 1.54 | 2.63 | 0.387 | 0.616 | 2.87 | 5.51 | 1.79 | 4.68 | 0.262 | 3.53 |
| CAAACTAGGTCACCGGCAGGTCAAAGTCCGCATG | 5.82 | 5.46 | 3.97 | 4.21 | 0.888 | 5.7 | 9.54 | 7.62 | 5.44 | 7.61 | 8.64 | 8.72 | 2.38 | 0.783 | 4.83 | 5.26 | 0.922 | 6.42 | 1.55 | 4.93 |
